The source of these data is PubChem BioAssay (EPA / NIEHS).

Assay [1] addresses Cytochrome P450 2C18 (Homo sapiens) (UniProt P33260). As to the kind of experiment: NVS_ADME_hCYP2C18: NovaScreen (NVS) CYP450-related Enzyme Activity (ADME) Assay for human CYP2C18 (AID 2283103; active = hit-call score of the fitted dose curve at least 0.9, where 1 is the maximum; inactive = score below 0.9). The method, boiled down: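 Enzyme activity measured by fluorescence 0.5 h after compound addition, using recombinant CYP2C18 and a specific substrate. Actives from duplicate 10 uM screening were retested in concentration series (top 20 uM); acetonitrile served as negative baseline.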

Assay [2] concerns the target human CYP4F12, CYP4F12 (gene 66002) (UniProt Q9HCS2). As to the kind of experiment: NVS_ADME_hCYP4F12: NovaScreen (NVS) CYP450-related Enzyme Activity (ADME) Assay for human CYP4F12 (AID 2283111). An outline of the steps: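 Recombinant enzyme with a fluorescent substrate, signal read at 0.5 h post-dose; activity loss analysed relative to acetonitrile. Compounds first run in duplicate at 10 uM, with follow-up concentration-response testing of actives.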

Assay [3] deals with rat CYP2B1, gene 24300. As to the kind of experiment: NVS_ADME_rCYP2B1: NovaScreen (NVS) CYP450-related Enzyme Activity (ADME) Assay for rat CYP2B1 (AID 2283117). An outline of the steps: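 Cell-free fluorescence enzyme assay, recombinant rat CYP2B1, 0.75 h after dosing. Single-concentration duplicates at 10 uM preceded concentration series (max 20 uM) for actives; acetonitrile as negative-control baseline.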

Assay [4] has as its target human Acetylcholinesterase (AChE), ACHE (gene 43) (UniProt P22303). Put plainly: NVS_ENZ_hAChE: NovaScreen (NVS) Enzymatic Assay for human Acetylcholinesterase (AChE) (AID 2283129). An outline of the steps: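 Actives from a duplicate single-point screen (25 uM) were followed up in concentration series. Enzyme activity read by absorbance (colorimetric) 0.33 hour after dosing, cell-free, normalized to DMSO, with loss of signal scored.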

In assay [5] the target is human Peroxisome Proliferator-activated Receptor delta (PPARd), PPARD (gene 5467) (UniProt Q03181). As to the kind of experiment: ATG_PPARd_TRANS: Attagene TRANS-FACTORIAL HepG2 Assay for human Peroxisome Proliferator-activated Receptor delta (PPARd) (AID 2283002). The method, boiled down: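 Multiplexed trans-activation format: HepG2 liver cells expressing exogenous NR-Gal4 chimeras and GAL4-UAS reporters were exposed for 24 h. Reporter mRNA was detected by RT-PCR with capillary electrophoresis fluorescence; activity fitted as gain of signal relative to DMSO.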
human Peroxisome Proliferator-activated Receptor delta (PPARd), PPARD (gene 5467), sequence (Q03181 whole entry, looked up, the tested form may be a part): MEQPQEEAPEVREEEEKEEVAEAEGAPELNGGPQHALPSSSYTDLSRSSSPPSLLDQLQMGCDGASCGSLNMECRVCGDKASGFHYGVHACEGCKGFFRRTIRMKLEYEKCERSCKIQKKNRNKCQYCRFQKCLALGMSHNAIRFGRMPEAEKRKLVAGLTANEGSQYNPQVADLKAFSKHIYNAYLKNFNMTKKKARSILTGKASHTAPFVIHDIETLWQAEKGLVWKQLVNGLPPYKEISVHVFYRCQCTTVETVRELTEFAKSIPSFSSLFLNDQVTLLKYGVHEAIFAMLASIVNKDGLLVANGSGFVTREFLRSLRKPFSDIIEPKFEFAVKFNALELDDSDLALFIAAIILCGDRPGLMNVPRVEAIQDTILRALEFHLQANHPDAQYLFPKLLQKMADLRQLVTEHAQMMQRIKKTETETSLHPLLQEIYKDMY

The target of assay [6] is Peroxisome proliferator-activated receptor gamma (Homo sapiens) (UniProt P37231). Put plainly: ATG_PPARg_TRANS: Attagene TRANS-FACTORIAL HepG2 Assay for human Peroxisome Proliferator-activated Receptor-gamma (PPARg) (AID 2283007). The method, boiled down: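 Transient transfection of HepG2 with GAL4-UAS-driven reporter units; chemical dosing 24 h; total RNA → oligo(dT) RT → PCR with reporter primers → 6-FAM primer extension → HpaI digest 2 h 37 C → capillary electrophoresis. Positive direction vs DMSO.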
Peroxisome proliferator-activated receptor gamma (Homo sapiens), sequence (P37231 whole entry, looked up, the tested form may be a part): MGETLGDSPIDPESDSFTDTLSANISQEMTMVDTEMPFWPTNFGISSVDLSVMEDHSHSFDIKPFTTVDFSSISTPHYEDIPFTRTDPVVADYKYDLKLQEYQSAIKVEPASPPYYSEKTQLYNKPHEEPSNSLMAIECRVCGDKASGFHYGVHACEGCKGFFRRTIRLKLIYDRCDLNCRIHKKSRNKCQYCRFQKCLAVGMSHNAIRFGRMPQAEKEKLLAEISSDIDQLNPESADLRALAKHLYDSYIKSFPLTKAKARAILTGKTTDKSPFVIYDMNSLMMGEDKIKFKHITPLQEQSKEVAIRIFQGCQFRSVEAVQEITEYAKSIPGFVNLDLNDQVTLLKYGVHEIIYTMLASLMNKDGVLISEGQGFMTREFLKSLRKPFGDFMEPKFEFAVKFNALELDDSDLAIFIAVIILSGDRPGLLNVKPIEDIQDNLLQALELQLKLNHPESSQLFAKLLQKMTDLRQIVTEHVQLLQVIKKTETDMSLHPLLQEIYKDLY

Assay [7] concerns the target Nuclear receptor subfamily 1 group I member 2 (Homo sapiens) (UniProt O75469). As to the kind of experiment: ATG_PXR_TRANS: Attagene TRANS-FACTORIAL HepG2 Assay for human Pregnane X Receptor (PXR) (AID 2283008). The method, boiled down: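 Trans-factorial format: exogenous NR-Gal4 fusion activity, not endogenous factor, in transfected human HepG2 liver cells. After 24 h dosing, RNA isolated, reverse-transcribed, amplified and resolved by capillary electrophoresis; induction scored versus DMSO.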

The target in assay [8] is sheep Cyclooxygenase-1 (Cox1), PTGS1 (gene 443551) (UniProt P05979). As to the kind of experiment: NVS_ENZ_oCOX1: NovaScreen (NVS) Enzymatic Assay for sheep Cyclooxygenase-1 (Cox1) (AID 2283239).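 Also: actives reduce cyclooxygenase activity so potencies are for inhibitors.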 An outline of the steps:
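Absorbance read-out of cyclooxygenase activity in a cell-free preparation from sheep seminal vesicles, taken 0.66 hour after dosing. Initial testing was in duplicate at 25 uM, and confirmatory testing was run in concentration series.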

For assay [9], the target named is Norway rat Vesicular Monoamine Transporter (VMAT2), neurotransmitter transporter, Slc18a2 (gene 25549) (UniProt Q01827). As to the kind of experiment: NVS_TR_rVMAT2: NovaScreen (NVS) Transporter Assay for Norway rat Vesicular Monoamine Transporter (VMAT2), neurotransmitter transporter (AID 2283376).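 Also: actives lower the bound radioligand signal below the DMSO level.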 An outline of the steps: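 Binding endpoint from rat forebrain tissue, cell-free; 1 h incubation; filtered radioligand counted; 25 uM duplicate primary then dose series; DMSO negative control.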
Norway rat Vesicular Monoamine Transporter (VMAT2), neurotransmitter transporter, Slc18a2 (gene 25549), sequence (Q01827 whole entry, looked up): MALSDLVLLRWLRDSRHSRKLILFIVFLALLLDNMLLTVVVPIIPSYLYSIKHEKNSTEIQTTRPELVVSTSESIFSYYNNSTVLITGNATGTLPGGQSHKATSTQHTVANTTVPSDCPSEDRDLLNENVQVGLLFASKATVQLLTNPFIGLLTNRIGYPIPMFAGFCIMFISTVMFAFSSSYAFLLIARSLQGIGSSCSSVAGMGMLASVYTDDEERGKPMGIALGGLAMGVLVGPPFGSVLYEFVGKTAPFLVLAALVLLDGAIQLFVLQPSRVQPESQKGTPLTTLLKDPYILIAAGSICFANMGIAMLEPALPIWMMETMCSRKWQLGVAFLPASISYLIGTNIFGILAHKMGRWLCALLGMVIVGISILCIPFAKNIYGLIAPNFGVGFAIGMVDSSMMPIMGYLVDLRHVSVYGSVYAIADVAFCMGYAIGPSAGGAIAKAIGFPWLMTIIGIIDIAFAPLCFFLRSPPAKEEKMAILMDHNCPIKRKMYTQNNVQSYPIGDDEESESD

Assay [10] is described as follows: CCTE_Harrill_HTTr_Viability_MCF7: CCTE's 6-hour Cell Viability Assessment for the High-Throughput Transcriptomics (HTTr) Platform, in MCF-7 cells cultured in DMEM + 10% fetal bovine serum, Harrill Lab (AID 2284010; active = hit-call score of the fitted dose curve at least 0.9, where 1 is the maximum; inactive = score below 0.9). An outline of the steps: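 Propidium iodide exclusion, imaged by high-content analysis, gauged viability after a six-hour exposure across eight concentrations. Cells were MCF-7 grown in DMEM with 10% fetal bovine serum; fits run in both directions against DMSO.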

Assay [11] in a line: CCTE_Harrill_HTTr_Apoptosis_MCF7: CCTE's 6-hour Apoptosis Assessment for the High-Throughput Transcriptomics (HTTr) Platform, in MCF-7 cells cultured in DMEM + 10% fetal bovine serum, Harrill Lab (AID 2284011; active = hit-call score of the fitted dose curve at least 0.9, where 1 is the maximum; inactive = score below 0.9). The method, boiled down: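 MCF-7 (DMEM + 10% FBS), 384-well; 8-pt dilution series, 6 h chemical exposure; caspase-3/7 activation via CellEvent Caspase 3/7 Green, HCI; bidirectional fit vs DMSO.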

Where “and” joins values, the source holds several entries; their conditions need not be identical. Equal entries are not always repeated. Inconclusive results are not listed. The source holds several records for some structures; these can differ, active in one and inactive in another. Calls of active or inactive are those of the source. The calls were made as follows, unless noted: active = hit-call score of the fitted dose curve at least 0.9, where 1 is the maximum; inconclusive = response in the unintended direction; inactive = score below 0.9.

Cytochrome P450 2C18 (Homo sapiens), sequence (P33260 whole entry, looked up): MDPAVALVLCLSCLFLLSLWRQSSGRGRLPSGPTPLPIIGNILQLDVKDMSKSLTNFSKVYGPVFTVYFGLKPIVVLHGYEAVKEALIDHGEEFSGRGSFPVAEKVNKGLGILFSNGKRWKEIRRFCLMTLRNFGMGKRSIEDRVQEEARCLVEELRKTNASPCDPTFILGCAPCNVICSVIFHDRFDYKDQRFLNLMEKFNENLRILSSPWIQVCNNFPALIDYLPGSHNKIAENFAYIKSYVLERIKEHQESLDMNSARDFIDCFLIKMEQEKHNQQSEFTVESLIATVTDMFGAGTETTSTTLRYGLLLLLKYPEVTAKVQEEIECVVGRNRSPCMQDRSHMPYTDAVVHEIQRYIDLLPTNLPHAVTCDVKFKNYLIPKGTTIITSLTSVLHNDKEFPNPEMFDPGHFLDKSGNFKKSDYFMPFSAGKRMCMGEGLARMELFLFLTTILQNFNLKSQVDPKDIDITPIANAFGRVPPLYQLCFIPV
human Acetylcholinesterase (AChE), ACHE (gene 43), sequence (P22303 whole entry, looked up): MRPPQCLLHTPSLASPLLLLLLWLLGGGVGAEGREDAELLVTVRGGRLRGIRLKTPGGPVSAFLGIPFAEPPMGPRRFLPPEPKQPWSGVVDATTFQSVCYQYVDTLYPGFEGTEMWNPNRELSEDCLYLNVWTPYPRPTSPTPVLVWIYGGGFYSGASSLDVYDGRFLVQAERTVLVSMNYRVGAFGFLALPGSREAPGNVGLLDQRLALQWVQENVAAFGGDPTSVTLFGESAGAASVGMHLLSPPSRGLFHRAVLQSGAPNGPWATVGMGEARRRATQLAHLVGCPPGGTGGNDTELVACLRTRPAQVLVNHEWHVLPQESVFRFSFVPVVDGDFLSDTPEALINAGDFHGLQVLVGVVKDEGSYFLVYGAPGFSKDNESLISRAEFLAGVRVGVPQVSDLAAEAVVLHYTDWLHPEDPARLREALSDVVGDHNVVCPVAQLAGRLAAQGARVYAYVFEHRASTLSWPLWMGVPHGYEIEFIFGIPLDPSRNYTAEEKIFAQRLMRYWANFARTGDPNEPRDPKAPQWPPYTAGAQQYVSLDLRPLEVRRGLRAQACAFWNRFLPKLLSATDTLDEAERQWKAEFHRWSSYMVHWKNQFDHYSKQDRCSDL
Nuclear receptor subfamily 1 group I member 2 (Homo sapiens), sequence (O75469 whole entry, looked up, the tested form may be a part): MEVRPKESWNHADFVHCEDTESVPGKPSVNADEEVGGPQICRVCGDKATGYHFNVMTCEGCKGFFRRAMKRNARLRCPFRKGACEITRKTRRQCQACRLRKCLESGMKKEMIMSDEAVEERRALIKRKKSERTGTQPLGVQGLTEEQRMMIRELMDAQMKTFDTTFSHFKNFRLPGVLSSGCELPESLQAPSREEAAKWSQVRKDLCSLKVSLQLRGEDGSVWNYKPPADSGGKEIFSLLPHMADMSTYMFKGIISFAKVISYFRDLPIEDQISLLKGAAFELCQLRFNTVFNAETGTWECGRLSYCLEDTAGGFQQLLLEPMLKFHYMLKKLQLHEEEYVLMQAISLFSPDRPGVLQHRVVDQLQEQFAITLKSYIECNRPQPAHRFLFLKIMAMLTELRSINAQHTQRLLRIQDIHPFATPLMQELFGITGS
sheep Cyclooxygenase-1 (Cox1), PTGS1 (gene 443551), sequence (P05979 whole entry, looked up): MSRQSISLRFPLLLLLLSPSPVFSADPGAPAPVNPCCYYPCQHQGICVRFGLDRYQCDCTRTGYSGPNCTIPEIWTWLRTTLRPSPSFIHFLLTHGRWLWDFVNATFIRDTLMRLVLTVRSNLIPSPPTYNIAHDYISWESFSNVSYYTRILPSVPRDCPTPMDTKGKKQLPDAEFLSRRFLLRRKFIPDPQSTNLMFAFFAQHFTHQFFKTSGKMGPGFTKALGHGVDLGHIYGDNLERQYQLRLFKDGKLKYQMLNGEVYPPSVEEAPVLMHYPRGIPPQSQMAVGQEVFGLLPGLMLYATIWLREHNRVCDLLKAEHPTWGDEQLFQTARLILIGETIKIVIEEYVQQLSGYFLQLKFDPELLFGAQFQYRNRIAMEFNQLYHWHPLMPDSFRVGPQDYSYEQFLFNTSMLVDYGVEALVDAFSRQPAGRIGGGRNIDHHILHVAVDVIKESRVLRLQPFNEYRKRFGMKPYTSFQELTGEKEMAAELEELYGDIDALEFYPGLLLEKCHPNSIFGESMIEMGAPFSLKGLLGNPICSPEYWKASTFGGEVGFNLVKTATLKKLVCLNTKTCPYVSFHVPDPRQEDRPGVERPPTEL
human CYP4F12, CYP4F12 (gene 66002), sequence (Q9HCS2 whole entry, looked up): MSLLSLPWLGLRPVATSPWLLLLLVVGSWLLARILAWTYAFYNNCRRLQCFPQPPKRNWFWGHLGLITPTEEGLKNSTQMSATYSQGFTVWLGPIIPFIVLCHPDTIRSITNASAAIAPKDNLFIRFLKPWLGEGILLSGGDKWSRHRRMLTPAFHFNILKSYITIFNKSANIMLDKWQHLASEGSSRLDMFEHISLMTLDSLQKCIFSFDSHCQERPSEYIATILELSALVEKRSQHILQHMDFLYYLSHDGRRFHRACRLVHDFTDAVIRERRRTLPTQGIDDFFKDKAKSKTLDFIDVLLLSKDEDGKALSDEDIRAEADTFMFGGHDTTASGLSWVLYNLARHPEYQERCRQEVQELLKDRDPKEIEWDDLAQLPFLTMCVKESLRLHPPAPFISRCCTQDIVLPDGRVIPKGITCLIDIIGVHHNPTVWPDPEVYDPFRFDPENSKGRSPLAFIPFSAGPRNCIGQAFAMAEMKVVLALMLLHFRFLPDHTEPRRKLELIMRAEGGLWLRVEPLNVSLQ

Consider `CC(=O)[C@H]1CC[C@H]2[C@@H]3CCC4=CC(=O)CC[C@]4(C)[C@H]3CC[C@]12C`, for which the AC50 in [1] is 7.03 µM (active) and 2.27 µM (active); in assay [4] it was 4.82 µM (active). Moreover, the compound was classed as inactive in assay [1], in [2] and in assay [3].
For the compound `O=[N+]([O-])c1ccccc1Cl`, the compound was classed as inactive in [5], in assay [6], in assay [7], in [8], in [9] and in [10]. The result in [11] was inactive.
